For part of these data: Potency and affinity values are given separately.

Holding throughout (design): scale not given: direction of the effect not stated beside the values
Assay [1] concerns the target Protein translocase subunit SecA (Escherichia coli (strain K12)) (UniProt P10408). Nature of the assay: Assay to Identify E. coli SecA ATPase Inhibitors. It counts as functional. The conditions noted are these: 30 µM.
The target in assay [2] is T1, Ubiquitin-activating enzyme e1, putative (Leishmania donovani (strain BPK282A1)) (UniProt E9BSI1).
T1 sequence (whole entry): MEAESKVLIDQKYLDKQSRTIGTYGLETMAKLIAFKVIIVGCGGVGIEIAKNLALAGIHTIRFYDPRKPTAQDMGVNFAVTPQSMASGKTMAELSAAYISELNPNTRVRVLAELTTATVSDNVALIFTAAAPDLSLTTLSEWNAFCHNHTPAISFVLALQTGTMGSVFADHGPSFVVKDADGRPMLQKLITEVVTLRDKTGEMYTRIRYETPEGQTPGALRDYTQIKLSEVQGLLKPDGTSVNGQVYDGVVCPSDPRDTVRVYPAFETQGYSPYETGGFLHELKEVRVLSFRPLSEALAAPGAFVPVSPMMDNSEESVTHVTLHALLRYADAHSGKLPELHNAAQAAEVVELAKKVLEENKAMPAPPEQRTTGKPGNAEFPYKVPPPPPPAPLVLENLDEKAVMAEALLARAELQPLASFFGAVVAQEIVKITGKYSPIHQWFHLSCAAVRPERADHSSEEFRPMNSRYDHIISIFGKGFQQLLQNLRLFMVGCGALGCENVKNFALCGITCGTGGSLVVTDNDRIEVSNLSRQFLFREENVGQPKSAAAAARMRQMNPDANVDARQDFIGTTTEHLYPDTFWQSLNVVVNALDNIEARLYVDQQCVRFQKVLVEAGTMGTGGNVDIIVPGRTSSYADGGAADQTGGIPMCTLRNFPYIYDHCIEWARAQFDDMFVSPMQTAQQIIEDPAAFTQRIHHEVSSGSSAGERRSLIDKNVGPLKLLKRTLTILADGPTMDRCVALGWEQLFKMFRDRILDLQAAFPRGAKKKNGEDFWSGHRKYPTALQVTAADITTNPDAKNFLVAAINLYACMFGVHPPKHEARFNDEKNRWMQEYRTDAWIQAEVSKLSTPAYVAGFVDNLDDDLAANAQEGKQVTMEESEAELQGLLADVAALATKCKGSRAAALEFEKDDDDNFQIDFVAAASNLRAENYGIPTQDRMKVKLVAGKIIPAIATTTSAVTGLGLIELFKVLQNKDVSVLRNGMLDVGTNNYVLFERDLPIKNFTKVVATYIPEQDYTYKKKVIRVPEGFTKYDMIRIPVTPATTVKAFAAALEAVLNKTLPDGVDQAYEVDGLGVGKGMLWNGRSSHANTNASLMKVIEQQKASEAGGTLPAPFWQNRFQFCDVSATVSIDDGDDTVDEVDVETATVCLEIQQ
Nature of the assay: Leishmania donovani Ubiquitin Activating Enzyme (LdE1). It counts as functional. The note with it: 30 µM.

In assay [3] the target is Sialic acid-binding Ig-like lectin 9 (Homo sapiens) (UniProt Q9Y336). Briefly: Hs-Siglec9 ALPHAscreen SOP 20170721. The note with it: 10 µM.
The test system of another assay is Trypanosoma cruzi. Briefly: Trypanosoma cruzi phosphomannomutase and mannose-1-phosphate guanylyltransferase assay. The note with it: 10 µM. The assay is classed as functional.
Assay [4] deals with T2, Arginase-2, mitochondrial (Homo sapiens) (UniProt P78540).
T2 sequence (whole entry): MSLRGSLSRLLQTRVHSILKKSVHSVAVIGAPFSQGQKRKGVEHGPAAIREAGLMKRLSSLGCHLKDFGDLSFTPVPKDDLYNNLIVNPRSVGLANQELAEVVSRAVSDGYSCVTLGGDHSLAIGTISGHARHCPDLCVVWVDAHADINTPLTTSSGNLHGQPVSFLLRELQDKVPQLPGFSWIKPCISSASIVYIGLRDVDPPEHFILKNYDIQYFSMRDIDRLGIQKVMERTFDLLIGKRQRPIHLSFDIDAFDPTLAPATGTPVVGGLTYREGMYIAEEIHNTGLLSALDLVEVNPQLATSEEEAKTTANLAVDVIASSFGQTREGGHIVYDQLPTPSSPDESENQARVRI
Briefly: in vitro enzyme assay to detect the production of urea directly proportional to the activity of Arginase II. Further: in the data most compounds retested in dose-response had high values. It counts as functional. The conditions noted are these: 33.3 µM.

Assay [5] concerns the target T3, Proteasome subunit beta (Trypanosoma cruzi) (UniProt O96673).
T3 sequence (whole entry): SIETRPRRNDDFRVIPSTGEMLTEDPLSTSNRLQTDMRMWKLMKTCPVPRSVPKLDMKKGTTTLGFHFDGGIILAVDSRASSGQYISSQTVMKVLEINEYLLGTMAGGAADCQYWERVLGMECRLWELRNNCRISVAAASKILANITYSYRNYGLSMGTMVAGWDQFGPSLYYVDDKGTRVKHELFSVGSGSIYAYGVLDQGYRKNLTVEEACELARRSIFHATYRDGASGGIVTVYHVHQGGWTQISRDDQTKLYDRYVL
Briefly: Trypanosoma cruzi proteasome chymotrypsin-like activity (TcProtChymo) assay. Further: in the data most compounds retested in dose-response had high values. It counts as functional. The conditions noted are these: 9.37 µM.

A further assay is filed under the species Homo sapiens. Nature of the assay: To identify inhibition of the IFN signalling (Jak-Stat) pathway via expression of an eGFP reporter gene under the control of an IFN-stimulated response element (ISRE) containing MxA promoter. It counts as functional. The conditions noted are these: 30 µM.
In assay [6] the target is T4, Tyrosyl-tRNA synthetase, putative (Trypanosoma cruzi (strain CL Brener)) (UniProt Q4DSP6).
T4 sequence (whole entry): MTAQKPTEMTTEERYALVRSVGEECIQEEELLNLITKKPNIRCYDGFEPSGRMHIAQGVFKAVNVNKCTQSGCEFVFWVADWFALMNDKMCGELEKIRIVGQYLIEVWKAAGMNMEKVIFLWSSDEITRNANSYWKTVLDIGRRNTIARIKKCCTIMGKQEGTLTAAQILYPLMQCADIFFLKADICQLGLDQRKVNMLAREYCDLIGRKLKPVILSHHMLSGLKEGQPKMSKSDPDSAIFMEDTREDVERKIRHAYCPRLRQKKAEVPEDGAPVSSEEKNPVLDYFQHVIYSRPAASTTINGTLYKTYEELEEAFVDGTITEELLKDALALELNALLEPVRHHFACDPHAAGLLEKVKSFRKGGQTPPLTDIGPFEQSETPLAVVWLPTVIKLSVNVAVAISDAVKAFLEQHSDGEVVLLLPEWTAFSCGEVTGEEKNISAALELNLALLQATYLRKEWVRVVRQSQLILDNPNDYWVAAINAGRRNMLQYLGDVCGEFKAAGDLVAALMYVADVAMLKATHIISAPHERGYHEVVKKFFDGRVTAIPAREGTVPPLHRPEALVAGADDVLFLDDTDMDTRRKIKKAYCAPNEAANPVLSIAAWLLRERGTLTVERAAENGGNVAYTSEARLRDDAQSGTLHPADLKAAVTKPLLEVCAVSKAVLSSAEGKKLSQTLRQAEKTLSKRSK
Nature of the assay: Trypanosoma cruzi tyrosyl tRNA synthetase (TcYRS) _High Tyrosine SOP. Further: in the data most compounds retested in dose-response had high values. It counts as functional. The conditions noted are these: 30 µM.

Assay [7] has as its target T4, Tyrosyl-tRNA synthetase, putative (Trypanosoma cruzi (strain CL Brener)). Briefly: Trypanosoma cruzi tyrosyl tRNA synthetase (TcYRS) SOP. The assay is classed as functional. The note with it: 30 µM.
Assay [8] has as its target Chromo domain-containing protein 1 (Saccharomyces cerevisiae (strain ATCC 204508 / S288c) (Baker's yeast)) (UniProt P32657). Briefly: ScCHD-1 Enzyme Inhibition Assay. Further: in the data most compounds retested in dose-response had high values. It counts as functional. The conditions noted are these: 30 µM.

Chain of Protein translocase subunit SecA (Escherichia coli (strain K12)) (P10408 whole entry): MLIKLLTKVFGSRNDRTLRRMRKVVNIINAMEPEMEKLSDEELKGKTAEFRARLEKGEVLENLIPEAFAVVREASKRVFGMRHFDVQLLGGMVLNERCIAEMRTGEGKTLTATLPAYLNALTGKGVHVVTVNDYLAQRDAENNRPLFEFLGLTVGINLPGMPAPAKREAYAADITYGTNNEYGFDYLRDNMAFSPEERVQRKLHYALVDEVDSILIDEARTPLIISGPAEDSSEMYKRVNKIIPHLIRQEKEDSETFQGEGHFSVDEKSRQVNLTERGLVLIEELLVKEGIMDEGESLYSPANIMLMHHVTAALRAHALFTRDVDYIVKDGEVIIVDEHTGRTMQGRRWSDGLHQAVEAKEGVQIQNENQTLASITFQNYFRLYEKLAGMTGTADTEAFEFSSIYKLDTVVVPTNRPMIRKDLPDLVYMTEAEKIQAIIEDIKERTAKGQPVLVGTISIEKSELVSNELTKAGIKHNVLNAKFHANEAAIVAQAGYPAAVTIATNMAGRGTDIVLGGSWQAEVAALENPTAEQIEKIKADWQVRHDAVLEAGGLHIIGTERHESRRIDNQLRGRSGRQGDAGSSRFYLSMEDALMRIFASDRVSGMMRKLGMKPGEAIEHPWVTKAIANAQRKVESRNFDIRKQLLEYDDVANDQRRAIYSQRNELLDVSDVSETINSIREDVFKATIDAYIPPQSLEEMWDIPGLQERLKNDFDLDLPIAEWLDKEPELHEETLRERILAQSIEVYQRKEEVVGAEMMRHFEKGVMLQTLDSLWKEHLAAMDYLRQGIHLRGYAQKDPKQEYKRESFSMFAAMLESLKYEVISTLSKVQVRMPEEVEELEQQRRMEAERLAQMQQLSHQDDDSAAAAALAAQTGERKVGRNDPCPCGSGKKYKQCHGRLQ
Chain of Sialic acid-binding Ig-like lectin 9 (Homo sapiens) (Q9Y336 whole entry): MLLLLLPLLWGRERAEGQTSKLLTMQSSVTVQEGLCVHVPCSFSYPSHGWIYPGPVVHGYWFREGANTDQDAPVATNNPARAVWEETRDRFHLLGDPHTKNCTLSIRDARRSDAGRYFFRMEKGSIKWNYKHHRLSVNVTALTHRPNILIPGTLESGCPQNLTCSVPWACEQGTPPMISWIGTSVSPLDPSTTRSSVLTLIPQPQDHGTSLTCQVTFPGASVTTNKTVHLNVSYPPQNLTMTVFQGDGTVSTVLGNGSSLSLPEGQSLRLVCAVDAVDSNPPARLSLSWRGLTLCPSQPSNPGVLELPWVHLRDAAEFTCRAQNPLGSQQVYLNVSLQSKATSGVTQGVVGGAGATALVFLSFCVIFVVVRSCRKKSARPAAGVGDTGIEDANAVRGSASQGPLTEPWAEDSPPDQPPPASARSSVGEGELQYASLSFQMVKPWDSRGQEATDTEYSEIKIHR
Chain of Chromo domain-containing protein 1 (Saccharomyces cerevisiae (strain ATCC 204508 / S288c) (Baker's yeast)) (P32657 whole entry, the tested form may be a part): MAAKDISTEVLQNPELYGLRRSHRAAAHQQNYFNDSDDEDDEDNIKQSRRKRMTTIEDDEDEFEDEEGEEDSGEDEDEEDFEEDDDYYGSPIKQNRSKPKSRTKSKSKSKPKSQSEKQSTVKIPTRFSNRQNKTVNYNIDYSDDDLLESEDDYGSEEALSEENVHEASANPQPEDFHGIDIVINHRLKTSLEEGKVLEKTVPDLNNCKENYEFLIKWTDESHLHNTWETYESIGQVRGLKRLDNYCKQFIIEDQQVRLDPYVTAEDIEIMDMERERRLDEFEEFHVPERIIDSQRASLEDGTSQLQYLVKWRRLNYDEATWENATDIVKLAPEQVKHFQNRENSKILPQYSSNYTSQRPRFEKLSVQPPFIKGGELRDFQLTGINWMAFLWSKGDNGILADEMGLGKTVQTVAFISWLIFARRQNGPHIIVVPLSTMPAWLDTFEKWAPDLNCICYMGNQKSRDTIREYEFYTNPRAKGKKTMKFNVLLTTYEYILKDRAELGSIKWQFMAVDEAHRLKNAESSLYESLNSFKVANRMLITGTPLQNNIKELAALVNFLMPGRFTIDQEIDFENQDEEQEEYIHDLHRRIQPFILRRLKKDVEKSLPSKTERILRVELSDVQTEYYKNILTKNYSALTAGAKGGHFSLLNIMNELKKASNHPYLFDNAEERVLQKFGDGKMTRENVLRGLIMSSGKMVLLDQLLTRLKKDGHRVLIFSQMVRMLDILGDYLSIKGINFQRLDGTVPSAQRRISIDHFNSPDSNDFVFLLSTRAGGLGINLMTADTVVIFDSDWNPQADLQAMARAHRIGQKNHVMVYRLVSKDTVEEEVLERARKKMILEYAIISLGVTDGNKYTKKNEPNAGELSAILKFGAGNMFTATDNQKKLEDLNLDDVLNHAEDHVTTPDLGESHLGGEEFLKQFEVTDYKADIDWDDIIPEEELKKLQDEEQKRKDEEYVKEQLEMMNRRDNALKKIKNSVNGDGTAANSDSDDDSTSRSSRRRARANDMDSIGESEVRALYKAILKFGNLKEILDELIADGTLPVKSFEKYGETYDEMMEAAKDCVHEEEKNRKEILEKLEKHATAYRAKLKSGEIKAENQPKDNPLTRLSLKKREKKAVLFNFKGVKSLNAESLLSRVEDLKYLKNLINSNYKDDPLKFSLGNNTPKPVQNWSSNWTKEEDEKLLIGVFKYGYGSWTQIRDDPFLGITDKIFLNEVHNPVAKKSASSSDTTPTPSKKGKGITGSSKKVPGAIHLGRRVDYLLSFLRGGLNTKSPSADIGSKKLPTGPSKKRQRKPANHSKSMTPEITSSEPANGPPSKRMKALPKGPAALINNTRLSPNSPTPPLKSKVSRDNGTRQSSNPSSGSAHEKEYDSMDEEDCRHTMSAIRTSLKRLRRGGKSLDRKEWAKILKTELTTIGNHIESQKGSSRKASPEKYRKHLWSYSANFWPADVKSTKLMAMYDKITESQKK

`CS(=O)(=O)N1Cc2ccccc2C2(CCN(C(=O)c3ccno3)CC2)C1`: the Percent Effect in assay [1] is 2.76%; in [2] it was 19.5%; in assay [3], -5.73%; in the assay with Trypanosoma cruzi it was -10.7%; in [4], 5.48%; in assay [5], 18.4%. In addition, the Percent Effect in the assay filed under Homo sapiens is 9.88%; in assay [6], 6.76%; in [7] it was 7.5%; in assay [8], -10.6%.
With `CN1CC(=O)N(c2ccccc2)CC12CCN(CC1CC1)C2` (stereo not given), the Percent Effect in [1] was -2.12%; in assay [2] it was -1.3%; in [3], -3.04%; in the assay with Trypanosoma cruzi, -6.13%; in assay [4], 1.22%; in [5] it was 10.5%. Also, the Percent Effect in the assay listed under Homo sapiens is -3.51%; in assay [6], -0.526%; in assay [7], 0%; in assay [8] it was -0.704%.
With `O=C(CCc1cc2n(n1)CCN(Cc1ncc[nH]1)C2)N1CCCC1`, the Percent Effect in [1] was -3.73%; in assay [2] it was 18.9%; in assay [3], 0.852%; with Trypanosoma cruzi it was 1.07%; in assay [4] it was 13.6%; in assay [5], 14.4%. The Percent Effect in the assay listed under Homo sapiens was 15.1%; in assay [6], 4.79%; in assay [7] it was 19.5%; in assay [8], -1.96%.
As for `Cc1cc(NCc2cc3n(n2)CCCN(C(=O)N(C)C)C3)ncn1`, the Percent Effect is -14.3% in assay [1]; 2.7% in assay [2]; 3.53% in [3]; -1.84% in the assay on Trypanosoma cruzi; 1.05% in assay [4]; 3.42% in [5]. Also, the Percent Effect in the assay listed under Homo sapiens was found to be 4.33%; in assay [6], 1.6%; in assay [7] it was 4.88%; in assay [8], 0.382%.
As for `CC(C)n1ccnc1C1CCN(C(=O)c2ccccc2)CC1`, the Percent Effect is -5.35% in assay [1]; 16.2% in [2]; 13.1% in assay [3]; 9.8% with Trypanosoma cruzi; 11.5% in assay [4]; 14% in assay [5]. Further, the Percent Effect was 14.4% in the assay filed under Homo sapiens, 10.1% in [6], 19.5% in assay [7] and -5% in assay [8].
`Cn1ccc2ccc(C(=O)N3CCN(C(=O)N4CCOCC4)CC3)cc21`: the Percent Effect is -5.67% in [1]; 24.3% in assay [2]; 12.2% in assay [3]; 9.6% with Trypanosoma cruzi; 3.85% in assay [4]; 13.2% in assay [5]. Also, the Percent Effect in the assay filed under Homo sapiens was 14.4%; in [6], 9.04%; in [7], 17.1%; in assay [8], -1.13%.
Consider `Cc1nc(-c2ccccc2F)sc1C(=O)N1CCN(C)CC1`, for which the Percent Effect in assay [1] is -7.34%; in [2], 2.7%; in [3] it was 4.45%; with Trypanosoma cruzi it was -0.679%; in assay [4], -3.85%; in assay [5], 18.5%. Also, the Percent Effect is 4.62% in the assay filed under Homo sapiens, 3.72% in [6], 12.2% in assay [7] and -3.18% in [8].
On to `Cc1ccc(C(=O)N2CCCS2(=O)=O)cc1Cl`, for which the Percent Effect in [1] is -1.08%; in assay [2] it was 5.33%; in assay [3], -1.7%; in the assay on Trypanosoma cruzi, -4.62%; in assay [4] it was 3.1%; in assay [5], 3.99%. The Percent Effect in the assay filed under Homo sapiens is -6.01%; in assay [6], 0.526%; in [7], 0%; in assay [8], -6.7%.
As to `CCc1nc(C2CCCN2C(=O)c2ncoc2CC)no1` (stereo not given), the Percent Effect in assay [1] was -4.57%; in assay [2], 7.69%; in assay [3] it was 5.36%; with Trypanosoma cruzi, 10.6%; in assay [4], -4.92%; in assay [5] it was -5.38%. In addition, the Percent Effect was -5.4% in the assay listed under Homo sapiens, 2.39% in assay [6], 8.43% in assay [7] and 0.961% in assay [8].
As to `Cc1cnn(CC2CCN(CC(O)COc3ccc(F)cc3)CC2)c1` (stereo not given), the Percent Effect is -5.77% in [1]; 2.6% in [2]; -3.53% in assay [3]; -1.87% in the assay on Trypanosoma cruzi; -5.94% in assay [4]; 4.21% in assay [5]. In addition, the Percent Effect in the assay filed under Homo sapiens is 9.11%; in [6] it was 0.98%; in [7] it was 0%; in assay [8], -2.59%.
For `Cc1cc(CN2CCCC2c2noc(C)n2)no1` (stereo not given), the Percent Effect in assay [1] was 3.19%; in assay [2] it was 2.67%; in assay [3], 5.36%; with Trypanosoma cruzi, -2.41%; in assay [4], 3.99%; in assay [5], 6.7%. The Percent Effect in the assay filed under Homo sapiens is 2.71%; in assay [6], 0.526%; in [7], -2.56%; in [8], -6.2%.
With `O=C(c1ccco1)N1C[C@H]2CCCN(Cc3cccs3)[C@H]2C1`, the Percent Effect is -3.68% in [1]; 14.3% in assay [2]; -9.29% in assay [3]; -4.58% in the assay on Trypanosoma cruzi; -2.02% in assay [4]; 15.1% in [5]. For the same compound, the Percent Effect is 28.2% in the assay listed under Homo sapiens, 3.68% in assay [6], 7.69% in assay [7] and -4.26% in assay [8].

For the origin of these results see ChEMBL document CHEMBL3988442, “University of Dundee, Small-Polar-MMV Screening Library” (2021).
